Measured values: PubChem BioAssay
“And” between values parts separate entries of the source, which are not always exact repeats. Identical values can stand only once. A structure can be active in one record and inactive in another. The source made the active and inactive calls. Unless noted, no rule for the calls is given here.

Key:
[1] = test system: Wnt5a (protein binding on small-molecule microarray); assay: small molecules binding Wnt5a protein – biophysical, small-molecule microarray, 635/667 nm fluorescence, primary screen (AID 1142); conditions: 635 nm fluorescence, higher = more signal;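 also: fluorescence read at 667 nm with signal to noise per printed feature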
[2] = ATP-based viability of Huh7 replicon cells – cell-based, CellTiter-Glo luminescence, basal, 48 h, cytotoxicity control for HCV replication inhibitor project, primary screen (AID 1143); conditions: higher = more signal, called active from +8 up or from −8 down;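 also: Huh7 hepatoma cells carrying a hepatitis C replication reporter with no stimulus; test concentration not given here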
[3] = Pseudomonas biofilm growth suppression – PAO1 strain, BacTiter-Glo luminescence, LB-PBS, primary screen (AID 1144); conditions: P. aeruginosa PAO1 biofilm, 12 h, higher = more signal
[4] = basal CRE-LacZ reporter activity in PC12 – cell-based, unstimulated, primary screen (AID 1145); conditions: no forskolin, luminescence, 4.5 h, higher = more signal, called active from +8 up or from −8 down
[5] = forskolin-driven CRE-LacZ activity in PC12 – cell-based, CRE-LacZ reporter, forskolin-stimulated, primary screen (AID 1146); conditions: luminescence, 4.5 h, higher = more signal, called active from +8 up or from −8 down;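 also: PC12 cells with 6xCRE LacZ reporter stimulated by forskolin 10 µM; beta-galactosidase reporter signal reflecting CREB driven transcription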
[6] = molecular target: Streptavidin (Streptomyces avidinii) (UniProt P22629); assay: compounds binding control protein streptavidin – biophysical, small-molecule microarray, 635/667 nm fluorescence, artefact control for SMM compound annotation, primary screen (AID 1147); conditions: higher = more signal;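 also: signal reflects streptavidin binding to arrayed compounds as a control protein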
Sequence of Streptavidin (Streptomyces avidinii) (P22629 whole entry, looked up): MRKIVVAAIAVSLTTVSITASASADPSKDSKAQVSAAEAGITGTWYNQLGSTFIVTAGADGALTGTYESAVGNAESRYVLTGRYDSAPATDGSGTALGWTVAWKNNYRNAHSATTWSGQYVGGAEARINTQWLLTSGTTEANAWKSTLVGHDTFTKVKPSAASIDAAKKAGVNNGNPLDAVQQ

[7] = probe aInhba binding on compound microarray – biochemical, small-molecule microarray, 635/667 nm fluorescence, primary screen (AID 1148); conditions: higher = more signal;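 also: score merges 667nm spot fluorescence with signal-to-noise for antibody binding to printed compounds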
Torsin-1A (Homo sapiens) [8] = molecular target: Torsin-1A (Homo sapiens) (UniProt O14656); assay: TOR1A wild-type binding on microarray – cell lysate, small-molecule microarray, lysate, 635/667 nm, primary screen (AID 1149); conditions: COS7 hTOR1A-WT lysate, 635 nm fluorescence, higher = more signal
Sequence of Torsin-1A (Homo sapiens) (O14656 whole entry, looked up): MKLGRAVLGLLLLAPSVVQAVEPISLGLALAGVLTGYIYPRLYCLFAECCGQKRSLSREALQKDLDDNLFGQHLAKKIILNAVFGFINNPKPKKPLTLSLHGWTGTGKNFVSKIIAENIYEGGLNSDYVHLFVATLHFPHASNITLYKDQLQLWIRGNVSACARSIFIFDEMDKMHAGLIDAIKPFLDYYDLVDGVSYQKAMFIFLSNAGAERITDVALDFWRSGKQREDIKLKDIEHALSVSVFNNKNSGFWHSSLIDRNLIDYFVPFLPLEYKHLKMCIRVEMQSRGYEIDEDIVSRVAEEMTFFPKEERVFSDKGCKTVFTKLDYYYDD

Torsin-1A (Homo sapiens) [9] = molecular target: Torsin-1A (Homo sapiens) (UniProt O14656); assay: torsin A mutant lysate binding on microarrays – cell lysate, small-molecule microarray, COS7 lysate, 635/667 nm fluorescence, primary screen (AID 1150); conditions: COS7 hTOR1A mutant lysate, 635 nm fluorescence, higher = more signal;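 also: score pools 667 nm emission and signal to noise measuring lysate protein binding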
[10] = test system: Sonic hedgehog protein (Shh); assay: Sonic hedgehog microarray binding compounds – biochemical, small-molecule microarray, 635/667 nm fluorescence, primary screen (AID 1151); conditions: 635 nm fluorescence, higher = more signal;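 also: Shh protein binding to compounds spotted on small-molecule microarray slides; score combines spot fluorescence intensity with signal-to-noise across triplicate slides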
[11] = optical density shifts of acrAB sulA E. coli – strain DRC41, OD650, 48 h, E. coli filamentation inducer project, primary screen (AID 1152); conditions: higher = more signal, called active from +8 up or from −8 down;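 also: E. coli MC1000 strain DRC41 lacking acrAB efflux pump and sulA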
[12] = probe aLefty1 binding on compound microarray – biochemical, small-molecule microarray, 635/667 nm fluorescence, primary screen (AID 1153); conditions: higher = more signal;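 also: score merges spot fluorescence with signal-to-noise ratio from the scanned slide images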
[13] = plasmodial surface anion channel blockers, osmotic lysis – cell-based, P. falciparum Indochina, OD700, 1 h, primary screen (AID 1154); conditions: P. falciparum Indochina infected RBC osmotic lysis, higher = more signal, called active from +8 up or from −8 down
[14] = plasmodial surface anion channel blockers, osmotic lysis – cell-based, P. falciparum Indochina, OD700, 2 h, primary screen (AID 1155);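 also: lysis reports solute entry through the parasite surface anion channel PSAC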; conditions: P. falciparum Indochina infected erythrocytes, higher = more signal, called active from +8 up or from −8 down
[15] = changes in parasitized red cell lysis, either direction – P. falciparum Indochina, OD700, 3 h, PSAC antagonist project, primary screen (AID 1156); conditions: P. falciparum-infected erythrocytes, osmotic lysis, higher = more signal, called active from +8 up or from −8 down
[16] = plasmodial surface anion channel blockers, osmotic lysis – cell-based, P. falciparum Indochina, OD700, 18 h, primary screen (AID 1157); conditions: P. falciparum Indochina infected erythrocytes, osmotic lysis OD700, 18 h; higher = more signal, called active from +8 up or from −8 down
[17] = S6 kinase pathway phospho-S6 level changes – cell-based, A549, cytoblot, luminescence, serum-stimulated, primary screen (AID 1158); conditions: 5 h, higher = more signal;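 also: serum-stimulated A549 lung adenocarcinoma cells; signal is phosphorylated S6 detected by cytoblot immunostaining with HRP secondary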
[18] = molecular target: NADPH oxidase 2 (Homo sapiens) (UniProt P04839); assay: compounds shifting NOX2 Amplex Red fluorescence – cell-based, HEK293-NOX2, PMA-stimulated, NOX inhibitor project, primary screen (AID 1159); conditions: 45 min, higher = more signal, called active from +8 up or from −8 down; also: test concentration not given here
Sequence of NADPH oxidase 2 (Homo sapiens) (P04839 whole entry, looked up): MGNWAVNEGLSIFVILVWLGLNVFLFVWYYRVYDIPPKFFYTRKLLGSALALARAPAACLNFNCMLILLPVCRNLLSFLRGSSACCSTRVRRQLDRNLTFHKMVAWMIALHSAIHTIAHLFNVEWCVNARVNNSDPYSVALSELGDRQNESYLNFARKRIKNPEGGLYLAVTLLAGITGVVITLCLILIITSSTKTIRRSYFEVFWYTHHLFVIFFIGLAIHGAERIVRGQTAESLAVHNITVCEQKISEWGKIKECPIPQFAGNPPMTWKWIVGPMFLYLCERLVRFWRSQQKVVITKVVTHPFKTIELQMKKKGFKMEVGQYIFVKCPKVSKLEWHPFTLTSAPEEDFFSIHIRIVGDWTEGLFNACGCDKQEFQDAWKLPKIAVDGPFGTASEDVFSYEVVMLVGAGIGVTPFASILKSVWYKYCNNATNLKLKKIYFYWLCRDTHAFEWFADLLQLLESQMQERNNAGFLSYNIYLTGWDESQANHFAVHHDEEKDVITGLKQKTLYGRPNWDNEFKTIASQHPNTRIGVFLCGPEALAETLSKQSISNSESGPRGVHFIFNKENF

[19] = molecular target: NADPH oxidase 4 (Homo sapiens) (UniProt Q9NPH5); assay: compounds shifting NOX4 Amplex Red fluorescence – cell-based, HEK293-NOX4, tetracycline-induced, NOX inhibitor project, primary screen (AID 1160); conditions: HEK293-NOX4, Amplex Red H2O2 fluorescence, 45 min; higher = more signal, called active from +8 up or from −8 down
Sequence of NADPH oxidase 4 (Homo sapiens) (Q9NPH5 whole entry, looked up): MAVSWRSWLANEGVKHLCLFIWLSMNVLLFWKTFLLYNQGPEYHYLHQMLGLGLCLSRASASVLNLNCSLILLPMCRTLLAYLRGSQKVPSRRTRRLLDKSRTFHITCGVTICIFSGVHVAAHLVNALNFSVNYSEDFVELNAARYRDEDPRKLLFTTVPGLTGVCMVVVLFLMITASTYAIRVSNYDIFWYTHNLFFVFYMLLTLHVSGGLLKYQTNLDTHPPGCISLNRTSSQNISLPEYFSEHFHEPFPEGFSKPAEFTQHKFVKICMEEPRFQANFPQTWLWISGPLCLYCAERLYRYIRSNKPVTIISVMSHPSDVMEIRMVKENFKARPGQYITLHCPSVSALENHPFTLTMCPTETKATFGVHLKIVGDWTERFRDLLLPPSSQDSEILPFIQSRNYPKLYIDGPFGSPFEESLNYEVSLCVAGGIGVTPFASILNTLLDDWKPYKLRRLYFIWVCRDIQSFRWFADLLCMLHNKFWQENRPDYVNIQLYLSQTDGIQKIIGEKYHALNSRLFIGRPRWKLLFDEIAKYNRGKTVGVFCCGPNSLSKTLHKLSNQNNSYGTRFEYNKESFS

[20] = molecular target: NADPH oxidase 5 (Homo sapiens) (UniProt Q96PH1); assay: compounds shifting NOX5 Amplex Red fluorescence – cell-based, HEK293-NOX5, NOX inhibitor project, primary screen (AID 1161); conditions: HEK293-NOX5, ionomycin, 45 min, higher = more signal
Sequence of NADPH oxidase 5 (Homo sapiens) (Q96PH1 whole entry, looked up): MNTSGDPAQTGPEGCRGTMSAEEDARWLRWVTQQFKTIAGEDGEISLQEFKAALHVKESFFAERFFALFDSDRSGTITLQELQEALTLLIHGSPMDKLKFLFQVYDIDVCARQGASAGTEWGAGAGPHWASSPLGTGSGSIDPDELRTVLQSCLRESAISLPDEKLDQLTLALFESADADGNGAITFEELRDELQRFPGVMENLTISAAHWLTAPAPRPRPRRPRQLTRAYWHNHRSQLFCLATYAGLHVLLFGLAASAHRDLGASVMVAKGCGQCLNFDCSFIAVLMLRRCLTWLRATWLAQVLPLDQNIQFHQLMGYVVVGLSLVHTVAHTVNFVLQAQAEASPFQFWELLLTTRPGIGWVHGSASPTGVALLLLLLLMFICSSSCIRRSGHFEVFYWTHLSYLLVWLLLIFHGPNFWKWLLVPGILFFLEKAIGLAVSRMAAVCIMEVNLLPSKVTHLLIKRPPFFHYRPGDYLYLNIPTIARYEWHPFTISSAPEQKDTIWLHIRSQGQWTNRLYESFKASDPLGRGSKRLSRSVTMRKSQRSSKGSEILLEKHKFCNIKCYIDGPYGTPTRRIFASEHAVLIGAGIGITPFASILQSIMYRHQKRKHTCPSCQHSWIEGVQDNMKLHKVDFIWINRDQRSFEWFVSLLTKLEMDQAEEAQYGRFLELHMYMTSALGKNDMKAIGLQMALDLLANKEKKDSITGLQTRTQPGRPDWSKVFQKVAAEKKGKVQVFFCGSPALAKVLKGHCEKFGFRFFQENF

| Compound | composite z-score [1] | z-score [2] | z-score [3] | z-score [4] | z-score [5] | composite z-score [6] | composite z-score [7] | composite z-score (Torsin-1A (Homo sapiens) [8]) | composite z-score (Torsin-1A (Homo sapiens) [9]) | composite z-score [10] | z-score [11] | composite z-score [12] | z-score [13] | z-score [14] | z-score [15] | z-score [16] | z-score [17] | z-score [18] | z-score [19] | z-score [20] |
| --- | --- | --- | --- | --- | --- | --- | --- | --- | --- | --- | --- | --- | --- | --- | --- | --- | --- | --- | --- | --- |
| C=CCN(Cc1ccccc1)C(=O)C1N(c2c(Cl)cccc2CO)C(=O)C2C(C(=O)O)C3C=CC21O3 (stereo not given) | -0.597 and -1.05 | -0.634 (inactive) and -0.0943 (inactive) | -2.23 (inactive) and -0.0736 (inactive) | -0.619 (inactive) and -0.216 (inactive) | -1.1 (inactive) and 0.577 (inactive) | -1.38 and -2.19 | -0.182 and -0.364 | -0.986 and -1.77 | -1.2 and -1.14 | -0.796 and -0.69 | 3.44 (inactive) and 0.465 (inactive) | -0.147 | -0.97 (inactive) and 0.504 (inactive) | -0.994 (inactive) and 0.698 (inactive) | -0.847 (inactive) and 0.14 (inactive) | -1.32 (inactive) and 0.357 (inactive) | 1.33 and -0.0264 | 0.00151 (inactive) and 0.1 (inactive) | -0.574 (inactive) and -0.406 (inactive) | -0.259 and -0.994 |
| CC(C)[Si]1(C(C)C)OCc2cc(C3CC3)nc(CCc3ccccc3)c21 | -0.106 and 0.243 | 0.412 (inactive) and -0.432 (inactive) | -0.37 (inactive) and 0.125 (inactive) | 0.0035 (inactive) and 0.148 (inactive) | -0.271 (inactive) and -0.0043 (inactive) | 0.0746 and 0.209 | -0.0986 and -0.205 | -0.483 and 0.207 | -1.29 and 0.401 | -0.447 and 0.221 | -0.102 (inactive) and -0.904 (inactive) | 0.111 and -0.235 | 0.922 (inactive) and 0.437 (inactive) | 0.742 (inactive) and 0.438 (inactive) | -0.416 (inactive) and -0.978 (inactive) | 0.309 (inactive) and -0.401 (inactive) | -0.295 and -0.326 | 2.57 (inactive) and -0.368 (inactive) | 1.14 (inactive) and 1.35 (inactive) | -0.319 and -2.87 |
| CCOC(=O)C[C@H]1[C@H](OC(=O)c2ccccc2-c2ccccc2)[C@@H](NC(=O)c2ccccc2)c2cc(OCCCO)ccc2N1C(=O)c1ccc2ccccc2n1 | 0.103 and 0.147 | -0.616 (inactive) and 0.662 (inactive) | 0.559 (inactive) and 0.171 (inactive) | 9.27 (active) and -0.23 (inactive) | 0.158 (inactive) and -0.583 (inactive) | -0.0119 and 1.12 | 0.216 and 0.0047 | 0.144 and 0.158 | 0.0956 and 0.344 | 0.502 and 1.8 | 0.869 (inactive) and -0.664 (inactive) | 0.126 and 0.341 | 5.24 (inactive) and 2.8 (inactive) | 0.709 (inactive) and 0.295 (inactive) | 0.195 (inactive) and -0.416 (inactive) | 0.353 (inactive) and 0.188 (inactive) | 0.649 and -0.172 | -0.556 (inactive) and -1.18 (inactive) | 0.848 (inactive) and 0.921 (inactive) | 2.2 and 0.732 |
| CC(C)CON=C1C[C@@H](O)[C@@H](O)[C@@H]2[C@@H]3C(=O)N(c4cccc(Oc5ccccc5)c4)C(=O)[C@@H]3CC[C@H]12 | 0.738 | -0.158 (inactive) | 0.198 (inactive) | -0.292 (inactive) | 0.235 (inactive) | 0.804 | -0.102 | -0.243 | 0.22 | 0.697 | 0.525 (inactive) | -0.298 | -0.436 (inactive) | 0.0644 (inactive) | 0.388 (inactive) | 0.158 (inactive) | -0.157 | -0.831 (inactive) | 0.11 (inactive) | -0.144 |
| Cc1ccc(S(=O)(=O)N[C@H]2COC(=O)[C@@H](C)COC(=O)[C@H](C)NC(=O)CC=C[C@H]2C)cc1 | 0.105 | 0.365 (inactive) | -0.16 (inactive) | -0.204 (inactive) | -0.253 (inactive) | -0.192 | -0.128 | -0.233 | -0.11 | 0.837 | -0.117 (inactive) | -0.195 | -0.306 (inactive) | 0.286 (inactive) | 0.501 (inactive) | 0.0584 (inactive) | -0.177 | -1.36 (inactive) | 0.555 (inactive) | 0.0658 |
| CC(CO)N1C(=O)[C@@H]2C3C(=O)OCCC=C[C@H]3OC23C=CCN(Cc2ccccc2)C(=O)[C@@H]13 (stereo not given in full) | -0.238 and -0.381 | -0.783 (inactive) and 0.124 (inactive) | 2.42 (inactive) and 0.328 (inactive) | 0.321 (inactive) and 0.195 (inactive) | -0.937 (inactive) and -0.56 (inactive) | -0.422 and -0.768 | -0.128 and -0.0762 | -0.773 and 0.447 | 1.55 and 1.17 | -0.525 and 0.901 | 0.697 (inactive) and 0.925 (inactive) | -0.0162 and 0.132 | 3.31 (inactive) and 0.464 (inactive) | 1.11 (inactive) and 0.0933 (inactive) | 1.21 (inactive) and 1.05 (inactive) | 0.403 (inactive) and 0.258 (inactive) | -0.388 and -0.526 | 1.26 (inactive) and 1.71 (inactive) | 1.09 (inactive) and -0.409 (inactive) | 2.15 and 2.85 |
